PubChem BioAssay AID588335 (The Scripps Research Institute Molecular Screening Center, 2011)
The whole screen tested about 360,000 compounds, of which about 4,500 (1.2%) were called active. This is one part of a sample in which actives are shown more often than they occur. Unmarked numbers belong to inactive results. Cut-off read from the data, not from the text of the source: active = inhibition above about 30%; inactive = the rest.

Experiment: inhibition of GDH and TPI enzymes – biochemical, absorbance, full deck, artefact control for M. tuberculosis FBA inhibitor project, primary screen (AID 588335);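 note: 0% = DMSO wells and 100% = wells lacking the enzyme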
Conditions: GDH-TPI coupled enzyme counterscreen, NADH absorbance; at 4.8 µM; hits give high values
In the case of `COc1ccc(CCNS(=O)(=O)c2cc3c(cc2C)NC(=O)CO3)cc1OC`, the inhibition is reported as -4.31%.
`NCCCCCC(=O)N/N=C/c1ccc2nccnc2c1` gave an inhibition of 26.5%.
`CCOc1ccc(/C=C(/NC(=O)c2ccccc2)C(=O)NCCC(=O)O)cc1` showed an inhibition of 0.32%.
Work on `CCc1nnc(NC(=O)[C@@H](NC(=O)c2cccc(C)c2)C(C)C)s1` yielded an inhibition of -6.25%.
Compound `CCCCn1c(N)c(N(CCOC)C(=O)c2sc3ccccc3c2Cl)c(=O)[nH]c1=O` has an inhibition of 0%.
Compound `C=CCN(c1ccc(C(=O)Nc2cc(C)cc(C)c2)cc1)S(C)(=O)=O` has an inhibition of 4.51%.
For `COc1ccc2c(c1)c(C(=O)N/N=C/c1cccs1)c(C)n2C`, the inhibition was 38.7% (active).
For `CN1CCN(C(=O)/C(=C\c2cccs2)NC(=O)c2cccs2)CC1`, the inhibition was 30.9% (active).
For `O=C(N/N=C/c1ccco1)c1ccc(C(=O)N/N=C/c2ccco2)o1`, the inhibition was 47.5% (active).
Compound `COc1ccccc1CCNC(=O)CN1C(=O)NC2(CCCC2)C1=O` has an inhibition of 7.91%.
Compound `CC(OC(=O)CNS(=O)(=O)/C=C/c1ccccc1)C(=O)Nc1ccc(S(=O)(=O)N2CCCC2)cc1` (stereo not given) has an inhibition of -3.69%.
`COc1ccccc1C(=O)NC(=S)Nc1ccc(N2CCOCC2)cc1` showed an inhibition of 19.6%.
Compound `COCc1ccc(C(=O)N2CCc3c([nH]c4ccccc34)C2c2ccccn2)s1` (stereo not given) has an inhibition of -1.89%.
`COc1ccc(Nc2cc(Sc3ccc(OC)cc3)ncn2)cc1` showed an inhibition of -3.81%.
For `Cc1ccc2cc(/C=N/NC(=O)[C@@H]3CCCN3)c(Cl)nc2c1`, the inhibition was 33.2% (active).
`COc1ccc2[nH]c(=O)c(CNc3ccc(C)c(C)c3)cc2c1` showed an inhibition of 7.26%.
For `Cc1ccc(C(=O)N/C(=C/c2ccc(-c3cccc([N+](=O)[O-])c3)o2)C(=O)NCCCN(C)C)cc1`, the inhibition was 58.5% (active).
In the case of `O=C(NCCc1ccccn1)c1cc(-c2ccc(Cl)cc2)nc2ccccc12`, the inhibition is reported as 19.5%.
With `CCOC(=O)c1c(C)[nH]c(C)c1C(=O)COC(=O)/C=C/c1cccc([N+](=O)[O-])c1` the inhibition was 5.36%.
Compound `O=C(Oc1cccc(NC2=NS(=O)(=O)c3ccccc32)c1)c1ccncc1` has an inhibition of 0.95%.
In the case of `CC(=O)Nc1cccc(C(=O)OCN2C(=O)c3ccccc3C2=O)c1`, the inhibition is reported as -2.41%.
For `COc1cc(OC)cc(-c2c(-c3ccc(F)cc3)c3cc(-c4ccc5cc[nH]c5c4)ccc3n2C)c1`, the inhibition was 43.2% (active).
With `O=C(NCCCO)/C(=C\C=C\c1ccccc1)NC(=O)c1ccccc1Cl` the inhibition was 34.7% (active).
`CC(=O)C1=C(O)C(=O)N(c2ccc(Br)cc2)C1c1ccc([N+](=O)[O-])cc1` (stereo not given) showed an inhibition of 21.6%.
`CC(C)CN(CC(C)C)C(=O)CN1c2cccc3cccc(c23)S1(=O)=O` showed an inhibition of -9.01%.
`O=C(O)CCn1cc(C=C2C(=O)NC(=S)NC2=O)c(-c2cccc(Br)c2)n1` showed an inhibition of -11.4%.
With `CCN(CC)c1ccc(C(=O)NNC(=O)CCc2nc3ccccc3c(=O)[nH]2)cc1` the inhibition was 30.9% (active).
Work on `COc1cc(NC(=O)C2=CC(c3ccc(C)cc3)=NS(=O)(=O)N2C)cc(OC)c1OC` yielded an inhibition of 27.7%.
Compound `Cc1c(C(=O)OC(C)C)sc(NC(=O)c2cccnc2)c1C#N` has an inhibition of 20.9%.
With `COc1ccc2sc(-c3ccccc3OC)c(-c3ccc(OCCN4CCCC4)cc3)c2c1` the inhibition was 8.81%.
Compound `CN(C)c1ccc(NC(=O)CN2C3CCCC2CC(NC(=O)c2ccccc2)C3)cc1` (stereo not given) has an inhibition of -4.43%.
In the case of `O=C1CN(C(=O)CN2C(=O)NC3(CCCCC3)C2=O)c2ccccc2N1`, the inhibition is reported as 7.32%.
`O=C(O)CC(Cc1ccccc1)C(=O)Nc1ccc([N+](=O)[O-])cc1` (stereo not given) gave an inhibition of 19.3%.
With `COCCCNC(=S)N(Cc1ccccc1)Cc1ccc(F)cc1` the inhibition was -5.1%.
In the case of `NS(=O)(=O)c1ccc(NC(=O)COC(=O)c2cc3ccccc3oc2=O)cc1`, the inhibition is reported as 32.9% (active).
Compound `CN(CCc1ccccc1)C(=O)c1cccc(NC(=O)Cc2cccc(NC(=O)C3CCCN(C(=O)C4CCC4)C3)c2)c1` (stereo not given) has an inhibition of 4.55%.
`COc1ccccc1C(=O)Nn1c(-c2cccs2)nc2ccccc2c1=O` gave an inhibition of 17.9%.
In the case of `CCn1c(NC(=O)c2ccccc2)c(-c2cccs2)c(=O)c2ccccc21`, the inhibition is reported as 32% (active).
In the case of `CCc1ccc2c(c1)cc(CN(C(=S)Nc1ccccc1Cl)C1CC1)c1nnnn12`, the inhibition is reported as 3.4%.
`C/C(=N\NC(=O)c1cccc([N+](=O)[O-])c1)c1cccnc1` gave an inhibition of 3.57%.
With `CCn1c(NC(=O)c2nn(C)cc2Br)nc2ccccc21` the inhibition was 6.37%.
`Cc1ccc(N2CCN(S(=O)(=O)N(C)C)CC2)cc1Cl` showed an inhibition of 8.64%.
`COc1cccc(NC(=O)COC(=O)/C=C/c2ccco2)c1` gave an inhibition of 6.67%.
Compound `CCOc1ncccc1C(=O)N(C)CC(=O)Nc1ccc(F)cc1` has an inhibition of -5.34%.
In the case of `COCCN(CCOC)S(=O)(=O)c1ccc(/C(O)=C(\C#N)c2nc3ccccc3[nH]2)cc1`, the inhibition is reported as 42.7% (active).
Compound `COc1ccc(C)cc1N(C(=O)Cn1nnc(-c2ccc(C)o2)n1)C(C(=O)NC1CCCC1)c1ccncc1` (stereo not given) has an inhibition of -13.4%.
For `CCCCN1C(=O)c2ccc(C(=O)Nc3ccc(S(=O)(=O)N(C)C)cc3)cc2C1=O`, the inhibition was 2.95%.
For `CN(C(=O)C1CCN(c2ncnc3c2nc2n3CCCCC2)CC1)C1CCCCC1`, the inhibition was -2.53%.
For `CCOC(=O)c1sc(NC(=O)c2sc(C)nc2C)nc1C`, the inhibition was 34.6% (active).
Work on `CC(c1ccco1)N(C(=O)c1ccc(S(=O)(=O)N2CCCCC2)cc1)c1ccccn1` (stereo not given) yielded an inhibition of 3.73%.
`COc1ccccc1C1=CC(=O)CCC1` showed an inhibition of 10.9%.
Compound `CC(=O)C1=C(C)NC2=C(C(=O)CC(C)(C)C2)C1C` (stereo not given) has an inhibition of 0.31%.
Compound `COc1ccc(CC(=O)Nc2cc(S(=O)(=O)N3CCCCC3)ccc2N2CCN(C)CC2)cc1` has an inhibition of -4.44%.
Work on `COc1ccc(C(=O)N2CCN(c3ncccn3)CC2)cc1S(=O)(=O)N1CCOCC1` yielded an inhibition of 3.64%.
Work on `CCn1c(SCC(=O)NCC2CCCO2)nc2ccccc21` (stereo not given) yielded an inhibition of -11%.
With `O=C(N/N=C/c1c(O)n(C2CC2)c(=S)[nH]c1=O)c1ccccc1Cl` the inhibition was 40.6% (active).
Work on `O=S(=O)(Nc1ccccc1)c1ccc(NS(=O)(=O)c2cccs2)cc1` yielded an inhibition of 14.9%.
`CC1C(=O)N2CCCc3cc(S(=O)(=O)NCc4ccc(F)cc4)cc1c32` (stereo not given) showed an inhibition of 6.01%.
`CCOC(=O)c1sc(-c2cccc([N+](=O)[O-])c2)cc1N` gave an inhibition of 5.1%.
In the case of `Cc1ccc(-n2nc3cc(C)c(NC(=O)c4cccnc4)cc3n2)cc1`, the inhibition is reported as 15.4%.
For `COCCNc1nc(N)c([N+](=O)[O-])c(NCCO)n1`, the inhibition was 26.7%.
With `CCOC(=O)c1cc2cc(C)ccc2[nH]1` the inhibition was 8.07%.
`CCCCN(CCCC)CCCNC(=O)CN1C(=O)COc2ccc(S(=O)(=O)N3CCC(C)CC3)cc21` showed an inhibition of 5.17%.
In the case of `COCCN1C(=O)C(=O)/C(=C(/O)c2ccc(S(=O)(=O)N3CCOCC3)cc2)C1c1ccc(OC)c(OC)c1` (stereo not given), the inhibition is reported as 9.09%.
`Cc1sc(NC(=O)C2=COCCO2)c(C#N)c1C` gave an inhibition of 13.8%.
`O=C(CN1C(=O)NC2(CCCCCC2)C1=O)Nc1ccc([N+](=O)[O-])cc1` gave an inhibition of 22.4%.
With `COc1ccc(-c2cc3ccc(OCc4nn[nH]n4)cc3oc2=O)cc1` the inhibition was 34.6% (active).
With `CCCc1nc(N2CCN(C)CC2)c2sc(=S)n(-c3ccccc3)c2n1` the inhibition was 11.9%.
For `O=C(c1ccco1)N1CCN(Cc2cccc(C(F)(F)F)c2)CC1`, the inhibition was -0.77%.
Compound `COc1ccc(-c2c(-c3cc(OC)cc(OC)c3)n(C)c3ccc(-c4ccn[nH]4)cc23)cc1` has an inhibition of 10.2%.
For `CSc1ccc(-c2c(C#N)c(N)nc3c2c(C)nn3-c2ccccc2)cc1`, the inhibition was 21.3%.
`O=C(NCc1ccco1)/C(=C/c1cccc([N+](=O)[O-])c1)NC(=O)c1ccco1` gave an inhibition of -4.48%.
`CCO[C@@H]1OC(C(N)=O)=C[C@H](c2ccc(Br)cc2)[C@H]1CCCO` gave an inhibition of -4.48%.
Compound `CC1(C)CC(=O)c2sc(N)nc2C1` has an inhibition of 20.2%.
Compound `CCOC(=O)c1c(C2CC2)csc1NC(=O)CSCc1c(C)noc1C` has an inhibition of 1.16%.
In the case of `COc1ccc(OC)c(/C=C/C(=O)c2ccc3c(c2)OCO3)c1`, the inhibition is reported as 7.32%.
`CC(C=Cc1ccccc1)=NNS(=O)(=O)c1ccc([N+](=O)[O-])cc1` gave an inhibition of 25.4%.
With `O=C(NCc1ccncc1)C(=O)NCC1OCCN1S(=O)(=O)c1ccc(Br)cc1` (stereo not given) the inhibition was 3.11%.
In the case of `O=C(CNC(=O)c1cccnc1)N/N=C/c1cc(Br)c(O)c(Br)c1`, the inhibition is reported as 42% (active).
Work on `COc1ccc(C2CC(=O)Oc3ccc(C(C)(C)C)cc32)cc1` (stereo not given) yielded an inhibition of 10.2%.
`O=C(CCCCO)c1ccc(O)c(Cl)c1` showed an inhibition of 29.1%.
For `Cc1nnsc1C(=O)N/N=C/c1cccc(C(F)(F)F)c1`, the inhibition was 5.54%.
For `CCOC(=O)c1c(C(C#N)C#N)cc(C)nc1C`, the inhibition was 34.7% (active).
Work on `COc1cc2nc(CN(C)Cc3ccc(F)cc3)[nH]c(=O)c2cc1OC` yielded an inhibition of -3.88%.
`CCC(C)(C)NC(=O)C(c1ccc(O)cc1)N(Cc1ccco1)C(=O)CCC(=O)Nc1ccccn1` (stereo not given) gave an inhibition of 0%.
For `C=CCSC(CC)(CC)C(N)=O`, the inhibition was 3.59%.
`COc1cc(C(=O)NN(CCC#N)C2=NS(=O)(=O)c3ccccc32)cc(OC)c1OC` gave an inhibition of 4.46%.
For `COc1ccc(/C=C/C(=O)Nc2ccc(C34CC5CC(CC(O)(C5)C3)C4)cc2)cc1OC`, the inhibition was 31% (active).
With `COc1ccccc1/C=C/C=N/n1c(-c2ccc(Cl)cc2Cl)n[nH]c1=S` the inhibition was 34.7% (active).
With `COc1ccc(C(=O)N/N=C2\CCS(=O)(=O)c3ccc(F)cc32)cc1OC` the inhibition was 32.9% (active).
